# Experimental data from PubChem BioAssay AID1159580 (chemical genetic matrix, 2015).
# In all, about 5,500 compounds went through this assay and about 2,000 (36%) were called active. Another 18% or so got no clear call; they are omitted. The list shows a part of the results. Values without a mark were called inactive. No stated cut-off is given here; in the data, active means normalized growth mostly below about 0.91 (no sharp cut-off); inconclusive means no clear call, values can overlap the other calls; inactive means mostly above about 0.92.
# Test: chemical genetic growth profiling, strain panel (AID 1159580);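 further: tested at 20 µM; growth read once vehicle control cultures reached saturation at 30 °C; 1 = growth at the plate median or of vehicle wells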
# Conditions: S. cerevisiae deletion strains, growth OD
compound,measurement,setting,value
CC1(C)C(=O)C=C[C@@]2(C)C1=C(O)C(=O)[C@]1(C)C2CC[C@@]2(C)[C@H](c3ccoc3)C[C@H]3O[C@]321 (stereo partly specified),normalized growth,"locus YJL187C, strain SWE1, stronger effect = lower value",0.928
same,normalized growth,"locus YJR043C, strain POL32, stronger effect = lower value",0.781 (active)
same,normalized growth,"locus YJR066W, strain TOR1, stronger effect = lower value",0.757 (active)
same,normalized growth,"locus YKL009W, strain mrt4, stronger effect = lower value",0.885
same,normalized growth,"locus YKL068W, stronger effect = lower value",0.942
same,normalized growth,"locus YKL085W, strain MDH1 (second series), stronger effect = lower value",0.885 (active)
same,normalized growth,"locus YKL085W, strain MDH1, stronger effect = lower value",0.885 (active)
same,normalized growth,"locus YKL160W, strain elf1, stronger effect = lower value",0.872 (active)
same,normalized growth,"locus YKL190W, strain CNB1, stronger effect = lower value",0.751 (active)
same,normalized growth,"locus YKR001C, strain vps1, stronger effect = lower value",0.777 (active)
same,normalized growth,"locus YKR026C, strain gcn3, stronger effect = lower value",0.965
same,normalized growth,"locus YKR091W, strain srl3, stronger effect = lower value",0.969
same,normalized growth,"locus YLL001W, strain dnm1, stronger effect = lower value",0.931
same,normalized growth,"locus YLL026W, stronger effect = lower value",0.944
same,normalized growth,"locus YLL041C, strain sdh2, stronger effect = lower value",0.991
same,normalized growth,"locus YLR027C, strain aat2, stronger effect = lower value",0.791 (active)
same,normalized growth,"locus YLR039C, strain RIC1, stronger effect = lower value",0.404 (active)
same,normalized growth,"locus YLR058C, strain SHM2, stronger effect = lower value",0.782 (active)
same,normalized growth,"locus YLR102C, strain apc9, stronger effect = lower value",0.967
same,normalized growth,"locus YLR113W, strain HOG1, stronger effect = lower value",0.776 (active)
same,normalized growth,"locus YLR221C, strain rsa3, stronger effect = lower value",0.759 (active)
same,normalized growth,"locus YLR258W, strain gsy2, stronger effect = lower value",0.88 (active)
same,normalized growth,"locus YLR262C, strain YPT6 (second series), stronger effect = lower value",0.624 (active)
same,normalized growth,"locus YLR262C, strain YPT6, stronger effect = lower value",0.382 (active)
same,normalized growth,"locus YLR268W, strain sec22, stronger effect = lower value",0.788 (active)
same,normalized growth,"locus YLR320W, strain mms22, stronger effect = lower value",0.639 (active)
same,normalized growth,"locus YLR342W, strain FKS1 (second series), stronger effect = lower value",0.578 (active)
same,normalized growth,"locus YLR342W, strain FKS1, stronger effect = lower value",0.881 (active)
same,normalized growth,"locus YLR357W, strain rsc2, stronger effect = lower value",1.03
same,normalized growth,"locus YLR370C, strain arc18, stronger effect = lower value",0.959
same,normalized growth,"locus YLR371W, strain rom2, stronger effect = lower value",0.706 (active)
same,normalized growth,"locus YLR384C, strain iki3, stronger effect = lower value",0.973
same,normalized growth,"locus YLR418C, strain cdc73, stronger effect = lower value",0.318 (active)
same,normalized growth,"locus YML016C, strain PPZ1, stronger effect = lower value",0.887 (active)
same,normalized growth,"locus YML032C, strain rad52, stronger effect = lower value",0.811 (active)
same,normalized growth,"locus YML120C, strain ndi1, stronger effect = lower value",0.884 (active)
same,normalized growth,"locus YML124C, strain tub3, stronger effect = lower value",0.922 (active)
same,normalized growth,"locus YMR058W, strain fet3, stronger effect = lower value",0.875 (active)
same,normalized growth,"locus YMR078C, strain ctf18, stronger effect = lower value",0.936
same,normalized growth,"locus YMR125W, strain sto1, stronger effect = lower value",0.876 (active)
same,normalized growth,"locus YMR129W, stronger effect = lower value",0.969
same,normalized growth,"locus YMR205C, strain PFK2, stronger effect = lower value",0.674 (active)
same,normalized growth,"locus YMR223W, strain ubp8, stronger effect = lower value",0.865 (active)
same,normalized growth,"locus YMR231W, strain pep5, stronger effect = lower value",0.931
same,normalized growth,"locus YMR307W, strain GAS1, stronger effect = lower value",0.502 (active)
same,normalized growth,"locus YNL067W, strain RPL9B, stronger effect = lower value",0.876
same,normalized growth,"locus YNL071W, strain lat1, stronger effect = lower value",0.44 (active)
same,normalized growth,"locus YNL183C, strain NPR1, stronger effect = lower value",0.848
same,normalized growth,"locus YNL209W, strain ssb2, stronger effect = lower value",0.943
same,normalized growth,"locus YNL233W, strain BNI4, stronger effect = lower value",0.706 (active)
same,normalized growth,"locus YNL248C, strain rpa49, stronger effect = lower value",0.938
same,normalized growth,"locus YNL250W, strain rad50, stronger effect = lower value",0.97
same,normalized growth,"locus YNL271C, strain bni1, stronger effect = lower value",0.96
same,normalized growth,"locus YNL298W, strain CLA4, stronger effect = lower value",0.922
same,normalized growth,"locus YNL307C, strain MCK1, stronger effect = lower value",0.505 (active)
same,normalized growth,"locus YNL322C, strain KRE1 (second series), stronger effect = lower value",0.981
same,normalized growth,"locus YNR049C, strain mso1, stronger effect = lower value",0.962
same,normalized growth,"locus YNR052C, strain pop2, stronger effect = lower value",0.863 (active)
same,normalized growth,"locus YOL006C, strain TOP1, stronger effect = lower value",0.666
same,normalized growth,"locus YOL012C, strain htz1",0.626
same,normalized growth,"locus YOL147C, strain pex11, stronger effect = lower value",0.804 (active)
same,normalized growth,"locus YOR001W, strain rrp6, stronger effect = lower value",0.841 (active)
same,normalized growth,"locus YOR061W, strain CKA2, stronger effect = lower value",0.847 (active)
same,normalized growth,"locus YOR069W, strain VPS5, stronger effect = lower value",0.889 (active)
same,normalized growth,"locus YOR070C, strain gyp1, stronger effect = lower value",0.809 (active)
same,normalized growth,"locus YOR080W, strain dia2, stronger effect = lower value",0.964
same,normalized growth,"locus YOR083W, strain WHI5, stronger effect = lower value",0.875 (active)
same,normalized growth,"locus YOR106W, strain vam3, stronger effect = lower value",0.801 (active)
same,normalized growth,"locus YOR136W, strain idh2, stronger effect = lower value",0.891 (active)
same,normalized growth,"locus YOR144C, strain elg1, stronger effect = lower value",0.855 (active)
same,normalized growth,"locus YOR184W, strain ser1, stronger effect = lower value",0.487 (active)
same,normalized growth,"locus YOR231W, strain MKK1, stronger effect = lower value",0.706 (active)
same,normalized growth,"locus YOR265W, strain rbl2, stronger effect = lower value",0.918 (active)
same,normalized growth,"locus YOR270C, strain vph1, stronger effect = lower value",0.897
same,normalized growth,"locus YOR290C, strain snf2, stronger effect = lower value",0.84 (active)
same,normalized growth,"locus YOR316C, strain cot1, stronger effect = lower value",0.984
same,normalized growth,"locus YPL051W, strain arl3, stronger effect = lower value",0.831 (active)
same,normalized growth,"locus YPL078C, strain atp4, stronger effect = lower value",0.939
same,normalized growth,"locus YPL106C, strain sse1, stronger effect = lower value",0.91
same,normalized growth,"locus YPL240C, strain hsp82, stronger effect = lower value",0.861 (active)
same,normalized growth,"locus YPL256C, strain CLN2, stronger effect = lower value",0.747 (active)
same,normalized growth,"locus YPR119W, strain clb2, stronger effect = lower value",0.915 (active)
same,normalized growth,"locus YPR141C, strain kar3, stronger effect = lower value",0.96
same,normalized growth,"locus YPR163C, strain tif3, stronger effect = lower value",0.665 (active)
same,normalized growth,"locus YPR167C, strain met16, stronger effect = lower value",0.85 (active)
same,normalized growth,"strain wtn01, stronger effect = lower value",0.765 (active)
